# Data: PubChem BioAssay (NCI)
# This is part of a sample that, as a whole, favours compounds with a hit. Of some 83,000 tested, about 20% had one in any assay.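 Values shown are percent growth following 48 h exposure of cells in 96-well plates to a single concentration of compound; below 10 was considered active.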 Unmarked numbers belong to inactive results. Active and inactive are the calls of the source.
# How the values were obtained:
# Assay in all cases: NCI-60 one-dose screen, 48 h (100 = growth as untreated, 0 = no growth, -100 = all killed)
# Details in all cases: 10 µM unless noted
# SK-MEL-2 melanoma = test system: SK-MEL-2 melanoma
# EKVX NSCLC = test system: EKVX NSCLC
# SN12C renal = test system: SN12C renal
# UO-31 renal = test system: UO-31 renal
# TK-10 renal = test system: TK-10 renal
# ACHN renal = test system: ACHN renal
# CAKI-1 renal = test system: CAKI-1 renal
# CCRF-CEM leukemia = test system: CCRF-CEM leukemia
# MOLT-4 leukemia = test system: MOLT-4 leukemia
# A498 renal = test system: A498 renal
Compound,growth (SK-MEL-2 melanoma),growth (EKVX NSCLC),growth (SN12C renal),growth (UO-31 renal),growth (TK-10 renal),growth (ACHN renal),growth (CAKI-1 renal),growth (CCRF-CEM leukemia),growth (MOLT-4 leukemia),growth (A498 renal)
CN(C)c1ccc(/C=C(\C#N)c2nc3ccccc3s2)cc1,106%,89.5%,104%,90.7%,121%,101%,89.2%,81.8%,96.4%,
COc1cnc2c(c1)C(=O)c1c-2n(CCCN2CCCC2)c(=O)c2cc([N+](=O)[O-])ccc12,13.8%,21.7%,8.36% (active),-96.3% (active),13.2%,-91.2% (active),-13.6% (active),-16.1% (active),1.49% (active),
C[C@@H]1CC[C@@H]2[C@@H]1[C@H](OC(=O)/C=C/c1ccccc1)[C@]1(C3CCCCC3)C[C@@H](OC(=O)CO)[C@@]2(C)O1,92.3%,68.6%,16.6%,-51.7% (active),93.1%,14.8%,,62.8%,61.6%,-31.7% (active)
c1ccc(CSc2ncnc3nc[nH]c23)nc1,112%,99.6%,98.6%,96.4%,101%,105%,,102%,97.7%,102%
C=C1C(=O)O[C@H]2[C@H]1CC/C(Cn1cc(Cc3c[nH]c4ccccc34)nn1)=C\CC[C@@]1(C)O[C@@H]21,51.2%,53.6%,39.4%,-71.1% (active),14.7%,-36.1% (active),,-17.1% (active),-1.1% (active),64.3%
CCN(CC)CCCC(C)NCCCNc1cccc2cccnc12 (stereo unspecified),112%,101%,86.5%,72.2%,97.7%,108%,98.4%,96.9%,94.1%,
CCC(c1ccc(O)cc1)C(CC)c1ccc(O)c(F)c1 (stereo unspecified),75.1%,84.2%,88.2%,55.4%,96.6%,90.5%,89.2%,,54.9%,
Oc1ccccc1N=Cc1c(O)ccc2ccccc12,62.4%,63.2%,65.3%,57%,119%,59.3%,,32.5%,37.1%,64.8%
Cc1cc(N/N=C/c2nc(-c3ccc(Cl)cc3)oc2C)c2cc(Cl)ccc2n1,104%,92%,-5.24% (active),21.2%,30.5%,63.4%,90.2%,-24.3% (active),-20.7% (active),
COc1cc2nc3cc([N+](=O)[O-])ccc3c(NCCCNCC(C)(C)O)c2cc1OC,-47.5% (active),-19.6% (active),-34.8% (active),1.88% (active),-31.7% (active),1.58% (active),,1.71% (active),10.5%,-82.2% (active)
CC1=N/C(=C\c2cccc(Br)c2)C(=O)O1,109%,99.5%,98.2%,90.1%,101%,109%,,107%,,119%
CCc1ccc(C(c2ccc(CC)cc2)C(Cl)(Cl)CCl)cc1,94.2%,95.8%,,84.1%,109%,97.6%,96.6%,114%,,81.7%
CC/C(=C(\c1ccccc1)c1ccc(OCCNC)cc1)c1ccccc1,-90.5% (active),-69.2% (active),-90.5% (active),,-80.7% (active),-95% (active),-68.2% (active),0.764% (active),27.1%,-62.2% (active)
C=CC[N+]1(CC)CCN=C1CCCCCCCCCCCCCCCCC (stereo unspecified),-74% (active),-75.7% (active),,-65.5% (active),-94.2% (active),-86.6% (active),,-59.4% (active),,
CN1Cc2c(cc(CN3CCCCC3)n2C)C(c2ccc(Br)cc2)C1 (stereo unspecified),114%,77.2%,84.8%,,92.3%,98.1%,83.7%,88.2%,92.5%,98.1%
COc1ccc(CNc2nccnn2)cc1,108%,99.1%,108%,100%,93.4%,98%,,114%,47.7%,
CCCCN(CCCC)CCC(C)(O)c1cc2ccccc2c2ccccc12 (stereo unspecified),122%,103%,,50.9%,104%,96.9%,87.9%,42.4%,37.5%,83.1%
CS(=O)(=O)c1c(Nc2ccccc2)n[nH]c1N,113%,116%,95%,96.4%,90.2%,102%,,91.1%,98.6%,
O=C1OC2C(I)C3CC2C1C3c1ccccc1 (stereo unspecified),128%,129%,,95.8%,145%,102%,,110%,102%,114%
O=C(O)c1cccnc1Br,99.6%,107%,,73.5%,113%,99.6%,94.1%,121%,103%,104%
CCN(CC)CC(C)(C)C(=O)/C=C/c1ccccc1,99.9%,26.7%,41.1%,,91.5%,43.1%,49.7%,9.36% (active),19.1%,68.4%
COc1ncc(-c2ccc3ncnc(Nc4cccc(Cl)c4)c3c2)cc1NS(C)(=O)=O,32%,12.1%,29.1%,8.8% (active),-11.1% (active),,14.9%,32.5%,-6.32% (active),0.974% (active)
O=S(=O)(NCCCNc1cc(-c2cn(-c3ccccc3)nc2-c2cccc(O)c2)ccn1)c1ccccc1,74.6%,37.8%,68.7%,37.8%,62.5%,,,38.5%,37.1%,50.6%
CCN(CC)Cc1cc(Nc2c3ccc(Cl)cc3nc3c(C)cccc23)ccc1O,-73.2% (active),-40.4% (active),,-96.8% (active),-60.5% (active),-86.4% (active),-41.1% (active),4.19% (active),-3.97% (active),-48% (active)
C=C1CCC2C3(C)COC(C)(C)OC3CCC2(C)C1C/C=C1/C(=O)OCC1OC(C)=O (stereo unspecified),49.2%,,33%,64.6%,68.7%,24.3%,19.3%,,,116%
O=C(Nc1cccc2c1C(=O)c1cccc(Nc3cccc4c3C(=O)c3cccc(NC(=O)c5ccccc5)c3C4=O)c1C2=O)c1ccccc1,109%,125%,,86.3%,108%,104%,99.1%,89.5%,,121%
N=c1c2ccccc2nc2n1CCCCC2,114%,103%,104%,89.7%,123%,105%,,92.9%,117%,121%
COc1ccc(Cl)cc1Nc1nc(C(F)(F)F)ccc1C(=O)N/N=C/c1cccnc1,39%,,62.7%,41.5%,49%,36.7%,43.2%,13%,,40.8%
O=[N+]([O-])c1c(F)cccc1Nc1cccc(F)c1,103%,103%,,78.3%,113%,101%,101%,,93.8%,80.8%
